Whole data set: some 25,000 sequences, median “ln(normalized median fluorescence intensity)” near 9.3, cut for the highest 2% near 10. What follows is part of a selection rich in the highest values, with near analogues and random picks from the rest.

The source of these data is the supplement of paper PMC11417369.

This experiment concerns PF3D7_0420300 AP2 domain 1 (GST-tagged). The experiment in a line: gcPBM binding intensity (ln(normalized median fluorescence intensity)); higher = stronger DNA binding. The method in brief: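 Binding intensity values are the highest Masliner-normalised natural-log median intensity among replicate spots of either probe orientation. The binding step lasted 1 h in 1× PBS with 1% milk, 0.2 mg/ml BSA, 0.5% salmon testes DNA and 0.03% Triton X-100, using GST-tagged P. falciparum DNA-binding domains expressed in E. coli on an Agilent 4 × 180k array of primer-extended double-stranded 36-bp intergenic genomic probes plus negative controls. Alexa488 anti-GST antibody and a 488 nm scan detected bound protein.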
Regarding “TTAAGATAGCAAATATGTACACATTTGTAAAATAAA [XGTACX_site4837]”, the “gcPBM binding intensity (ln)” value was determined as 9.25.

“CCAAAATACATTAAACGTACATGTCCTAATAAGATA [XGTACX_site21]”: the “gcPBM binding intensity (ln)” value amounted to 9.15.

As for “AAATAATTCAAAAAAACACACAAATTACAAAATAAA [CACACA_site269]”, the “gcPBM binding intensity (ln)” value came out at 9.72.

In the case of “CGCTTTATTTATATATGTACATATATATATATATAC [XGTACX_site5012]”, the “gcPBM binding intensity (ln)” value was 9.33.

As for “ATATATATATATATATATATAATAAAAGATCATTTA [XGTACX_negctrl_site371]”, the “gcPBM binding intensity (ln)” value stood at 9.09.

Take “AAAAAAAAAAAACACACACACACACCGACACATACA [CACACA_site5576]”: the “gcPBM binding intensity (ln)” value is 10.2.

As for “AAAAAAAAAAGACACACACACAAAAAAAGATATATA [CACACA_site6645]”, the “gcPBM binding intensity (ln)” value was 10.2.

With “CACAAAAATAGACACACACACATATAAATAAATATA [CACACA_site6598]”, the “gcPBM binding intensity (ln)” value was 10.

Consider “ATTCATTCATATGTTACACACACACCGACACATAAA [CACACA_site5749]”, for which the “gcPBM binding intensity (ln)” value came out at 10.

In the case of “CAAGCACACGGACACACACACACACGCGCACGCACA [CACACA_site6307]”, the “gcPBM binding intensity (ln)” value amounted to 10.2.

As to “TATATATATATATACACACACACACCGATATATATA [CACACA_site8813]”, the “gcPBM binding intensity (ln)” value was determined as 10.2.

For “AATGGAAAAATAGGCACACACACATATATACATATA [CACACA_site1298]”, the “gcPBM binding intensity (ln)” value amounted to 10.2.

For “AATATAATATAATGCACACATAAACAAAAAAAAAAT [CACACA_site1304]”, the “gcPBM binding intensity (ln)” value is 9.89.

Turning to “ATAACAAAATAAAACACACACACAAATGTACATATA [CACACA_site2425]”, the “gcPBM binding intensity (ln)” value was found to be 10.3.

In the case of “TAATAAATAAGACACACACACATATATATATATTAT [CACACA_site1389]”, the “gcPBM binding intensity (ln)” value was 10.2.

With “CAAAAAAAGTTATACACACACACACGGATATAAATA [CACACA_site6619]”, the “gcPBM binding intensity (ln)” value came out at 10.1.

For the sequence “AGCTATAATAAATATACACACATATATAAATATGTA [CACACA_site6583]”, the “gcPBM binding intensity (ln)” value came out at 9.37.

Take “TTCAAAGACACAATCACACACATACATAAATATACA [CACACA_site687]”: the “gcPBM binding intensity (ln)” value came to 9.84.

Consider “AAGAAAATTGTCTGAAGTACAAAACATTAATAATAT [XGTACX_site4864]”, for which the “gcPBM binding intensity (ln)” value was 9.27.

For “TATAAACACCCATATAAACACACATACATACATACA [CACACA_site8791]”, the “gcPBM binding intensity (ln)” value was 9.58.

As to “TACAATCTAAAATACACACACACAAACATATATTTA [CACACA_site3702]”, the “gcPBM binding intensity (ln)” value stood at 10.2.

In the case of “TAATATTTTATTTTTGTTGTGGATCCAAAAAAAAAA [CACACA_negctrl_site846]”, the “gcPBM binding intensity (ln)” value came to 8.76.

For “TAATATGAAATGTGTACACACGCACCCACAAAAAAA [CACACA_site8949]”, the “gcPBM binding intensity (ln)” value came to 9.74.

With “AGCAGTCGACAGGACAGTACACAGTAGCCAGGAAAT [XGTACX_site4929]”, the “gcPBM binding intensity (ln)” value is 9.32.

Consider “ATGCATATATTTATGTGTACATATATTTGTAGGGGG [XGTACX_site6063]”, for which the “gcPBM binding intensity (ln)” value is 10.7.

“TAAATTTATAGACACACACACATATAAATAAATATA [CACACA_site6530]”: the “gcPBM binding intensity (ln)” value came to 10.

With “TAATTTCTTATGTATTGTACAAATAATGTATGATAT [XGTACX_site270]”, the “gcPBM binding intensity (ln)” value came to 9.2.

As to “AAGACACAAAAACACACACACATACATACATACATA [CACACA_site454]”, the “gcPBM binding intensity (ln)” value came to 9.91.

For the sequence “AAAAAAAAAATATACACACACACATACCCATAAATA [CACACA_site5981]”, the “gcPBM binding intensity (ln)” value was 9.99.

On to “GGAATATAAATACATACACACATATATATATATATA [CACACA_site4998]”, for which the “gcPBM binding intensity (ln)” value is 9.44.

“TATCTTATGTCTGAAAGTACAAATTTTTTTCTACTT [XGTACX_site2208]”: the “gcPBM binding intensity (ln)” value was determined as 9.09.

Take “AAAAAAAAAAAACACACACACACACTAATACATACA [CACACA_site8135]”: the “gcPBM binding intensity (ln)” value worked out at 10.1.

For “AAAAAAAAAAATTACACACATACATATAATAATAAT [CACACA_site2193]”, the “gcPBM binding intensity (ln)” value came out at 9.85.

“CACAGACACGGACACACACACACACCGATATATATA [CACACA_site4353]”: the “gcPBM binding intensity (ln)” value amounted to 10.3.

In the case of “ATAATGAAAACAAGCACACATACATAAAATAAAATA [CACACA_site3257]”, the “gcPBM binding intensity (ln)” value worked out at 9.86.

Regarding “GATAATTATGGACACACACACACACCCACAACTAAA [CACACA_site8824]”, the “gcPBM binding intensity (ln)” value was 10.3.

For “AATATTAAAGAATAATGTACAAAATAAAAGCAAAGA [XGTACX_site3550]”, the “gcPBM binding intensity (ln)” value is 9.86.

For “TAAATACAGACATATACACACATATATATATATATA [CACACA_site4382]”, the “gcPBM binding intensity (ln)” value was 9.28.

Consider “ATATATATATAATTATATAAAATATATCATATGTTA [XGTACX_negctrl_site47]”, for which the “gcPBM binding intensity (ln)” value was determined as 9.15.

As to “TTTTTTTTTGTTTACACACACAAAATATTATATGTA [CACACA_site2470]”, the “gcPBM binding intensity (ln)” value turned out to be 9.66.

For “AAAAAAAAAAAAAAAAGGGGGGGAGGGATTGAAAAA [CACACA_negctrl_site193]”, the “gcPBM binding intensity (ln)” value was determined as 10.

For “TGATCAATGGATTTAACACACAAAAAAAAAAAAAAA [CACACA_site3845]”, the “gcPBM binding intensity (ln)” value was 9.11.

Regarding “TTTTTTTTTACTTGTTGTACTTTTTCAAGGTATTGT [XGTACX_site7778]”, the “gcPBM binding intensity (ln)” value worked out at 9.42.

Take “CTGAATGTATATATTTGTACATATATATATATATAT [XGTACX_site5557]”: the “gcPBM binding intensity (ln)” value was 9.16.

For the sequence “TTCTTCAAGGAAAACACATGCGCATTTTCACCAATT [TGCATGCA_site11]”, the “gcPBM binding intensity (ln)” value is 9.15.

For the sequence “AAAAAAAAAAGAAACACACACATATATATATAGAAT [CACACA_site1777]”, the “gcPBM binding intensity (ln)” value was determined as 10.1.

With “AAAAAAAACGAACACACACACATTCAATATAAAACA [CACACA_site6170]”, the “gcPBM binding intensity (ln)” value is 10.2.

For the sequence “TTAACAAATGGACACACACACACACCCAAAAAAAAA [CACACA_site4443]”, the “gcPBM binding intensity (ln)” value stood at 9.91.

As for “AGCTCTTGTCATTTTGCACACACACCGGTATAGGTT [CACACA_site5654]”, the “gcPBM binding intensity (ln)” value came out at 10.1.

As for “TACACAAGCGGACACACACACATATATATATATATA [CACACA_site4832]”, the “gcPBM binding intensity (ln)” value stood at 9.81.

Take “ACTTGTAAGAAACACACACACACACCGATATATATA [CACACA_site4594]”: the “gcPBM binding intensity (ln)” value came to 10.4.

As to “CTAGCAAATACATACACACACACACGGATACCTATA [CACACA_site7609]”, the “gcPBM binding intensity (ln)” value stood at 10.2.

As to “AAAAAATCACAACACACACACACACTAATAAAAAAA [CACACA_site8410]”, the “gcPBM binding intensity (ln)” value was determined as 10.2.

Turning to “CATACAGATGGACACACACACACACCCACAGACAAA [CACACA_site4431]”, the “gcPBM binding intensity (ln)” value stood at 10.1.

Regarding “CGCACACGCAGACACACACACACATATAAATAAATA [CACACA_site7101]”, the “gcPBM binding intensity (ln)” value worked out at 9.86.

“CACGCACGCAGACACACACACACACGCACATATATA [CACACA_site6303]”: the “gcPBM binding intensity (ln)” value stood at 10.3.

Turning to “CAAAAAAAATTATACACACACACACCCATATATATA [CACACA_site1044]”, the “gcPBM binding intensity (ln)” value was 10.2.
